Measured values reported in PubChem BioAssay AID1626 (SRMLSC, 2009).
The campaign covered roughly 220,000 compounds. About 2,000 (0.91%) were called active. Not shown: some 2% with an inconclusive outcome. Only a sample is shown. Results with a measured potency or affinity are listed apart. Values without a mark were called inactive. Rule as the data show it: inconclusive = inhibition above about 80% without an active follow-up result; inactive = below that; test concentration not stated here.

Assay: M. tuberculosis H37Rv growth inhibitors, H37Rv strain (AID 1626);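 also: bacteria incubated seven days before Alamar blue readout; 0% = bacteria only wells and 100% = bacteria with antibiotic wells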
Conditions: hits give high values, concentration not given here

| Structure (SMILES) | inhibition [%] |
| --- | --- |
| CCC/C=N/NC(=O)c1cc(Br)ccc1O | -8.13 |
| COc1cccc(-c2nc(N3CCN(c4ccccc4)CC3)c3ccccc3n2)c1O | -0.61 |
| CN1C=CC=C/C1=C1\SC(=S)N(CC(=O)O)C1=O | -3.47 |
| Cc1cccc(Cc2nnc(CCC(=O)NCc3ccncc3C)o2)c1 | -3.05 |
| O=C(C1=NN[C@@H]2C(=O)N(c3cccc(C(F)(F)F)c3)C(=O)[C@H]12)c1cnccn1 | -13.3 |
| S=C1NC(c2cccs2)=CC(c2ccc(Br)cc2)N1 (configuration not stated) | 12.7 |
| COc1ccc(CC(=O)OCC(=O)Nc2cccc(Cl)c2)cc1 | -0.87 |
| CC(C)(CN1CCCCC1)NS(=O)(=O)c1ccc(Cl)cc1 | 3.88 |
| CN(C)/C=C(\C#N)C(=O)Nc1ccc(F)cc1 | -3.02 |
| O=C(COC(=O)CNC(=O)c1cccc([N+](=O)[O-])c1)Nc1cccc(S(=O)(=O)N2CCCC2)c1 | -1.39 |
| C#CCOCCOCCOCCNc1nc(N2CCN(C(=O)C([C@@H](C)CC)n3cc(C(N)CO)nn3)CC2)nc(N2CCN(C(=O)C([C@@H](C)CC)n3cc(C(N)COC(=O)C(F)(F)F)nn3)CC2)n1 (some centres not stated) | -11.1 |
| CCOC(=O)NC(=O)c1cn(Nc2ncc(Cl)cc2C(F)(F)F)c(=O)[nH]c1=O | -8.73 |
| CCOC(=O)N1CCC(NC(=O)Cn2c3c(c(-c4ccccc4Cl)cc2=O)CCC3)CC1 | -2.35 |
| CCOC(=O)Cn1c2c(c(=N)c3c1CCC3)CCCC2 | -4.08 |
| CCNC(=S)N1CCC(c2nc3ccccc3s2)CC1 | -0.93 |
| O=C(NCc1cccnc1)c1cccc(S(=O)(=O)N2CCOCC2)c1 | 0.09 |
| c1ccc2c(c1)CCc1c-2nc2ccccc2c1N1CCOCC1 | 4.28 |
| COc1ccc2c(-c3ccccc3)cc(N3CCOCC3)nc2c1 | -14.6 |
| Cc1cccn2cc(-c3ccc(S(=O)(=O)N4CCCCC4)cc3)nc12 | 0.16 |
| c1ccc2c(N3CCCCC3)nc(N3CCCC3)nc2c1 | -8.46 |
| CN1CCN(c2nc(-c3ccncc3)nc3ccccc23)CC1 | 3.8 |
| c1ccc2c(c1)nc(N1CCCCC1)c1ccccc12 | 12.2 |
| CC1CCN(c2nc(-c3ccccc3O)nc3ccccc23)CC1 | -2.32 |
| Oc1ccccc1-c1nc(N2CCCC2)c2ccccc2n1 | -6.53 |
| CC1CCN(c2ncnc3ccccc23)CC1 | -8.39 |
| c1ccc2c(N3CCCC3)nc(-c3ccncc3)nc2c1 | 6.26 |
| c1ccc2c(c1)nc(N1CCCCCC1)c1ccccc12 | 3.85 |
